The source of these data is the supplement of paper PMC3334620.

The full ranking holds about 33,000 sequences; the median of “E-score (-0.5 to 0.5)” is about -0.035, and the highest 2% start at about 0.35. This is one part of a sample in which the highest values are shown more often than they occur.

In the assay the target is T1, Pdr3 (UniProt P33200).
T1 sequence: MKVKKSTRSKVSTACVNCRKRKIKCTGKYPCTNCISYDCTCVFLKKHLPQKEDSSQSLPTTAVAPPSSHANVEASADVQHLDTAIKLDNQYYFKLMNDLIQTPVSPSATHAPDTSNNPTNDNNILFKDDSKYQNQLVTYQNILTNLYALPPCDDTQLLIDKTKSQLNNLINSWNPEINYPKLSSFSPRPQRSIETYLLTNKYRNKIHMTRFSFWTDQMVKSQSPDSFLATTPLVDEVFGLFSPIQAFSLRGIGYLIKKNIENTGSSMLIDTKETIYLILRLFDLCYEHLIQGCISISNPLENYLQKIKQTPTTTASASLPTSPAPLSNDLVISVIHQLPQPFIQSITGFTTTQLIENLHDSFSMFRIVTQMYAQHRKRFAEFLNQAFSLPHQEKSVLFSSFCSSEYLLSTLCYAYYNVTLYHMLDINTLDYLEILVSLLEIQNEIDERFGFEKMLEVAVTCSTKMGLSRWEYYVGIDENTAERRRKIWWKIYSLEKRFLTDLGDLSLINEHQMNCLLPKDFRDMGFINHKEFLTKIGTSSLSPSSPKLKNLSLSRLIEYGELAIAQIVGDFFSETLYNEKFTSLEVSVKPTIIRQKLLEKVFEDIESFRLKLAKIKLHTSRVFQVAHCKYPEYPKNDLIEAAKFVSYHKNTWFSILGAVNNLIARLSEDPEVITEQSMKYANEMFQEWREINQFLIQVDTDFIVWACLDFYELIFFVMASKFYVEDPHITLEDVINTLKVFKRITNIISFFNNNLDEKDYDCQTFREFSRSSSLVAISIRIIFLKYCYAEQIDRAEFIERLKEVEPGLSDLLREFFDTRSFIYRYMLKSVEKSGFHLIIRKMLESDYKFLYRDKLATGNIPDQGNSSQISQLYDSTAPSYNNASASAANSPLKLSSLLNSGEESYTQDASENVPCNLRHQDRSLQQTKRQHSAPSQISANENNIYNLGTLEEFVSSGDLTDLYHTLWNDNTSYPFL
Nature of the assay: PBM E-score (8-mer binding enrichment) (E-score (-0.5 to 0.5)); higher = stronger / more preferred TF binding. Particulars: protein concentration: 200 nM; construct: GST-full length. On the procedure: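 Universal 'all 10-mer' protein binding microarrays (Agilent AMADID 015681) probed with GST-tagged S. cerevisiae TFs (full-length or DBD) made by in vitro transcription/translation (PURExpress), about 100-200 nM. Bound TF was detected with fluorescent anti-GST. Each ungapped 8-mer (which stands for itself and its reverse complement) is scored by the PBM enrichment score (E-score), a modified Wilcoxon-Mann-Whitney statistic from -0.5 to +0.5, computed with the Universal PBM Analysis Suite. Scale: above 0.35 generally sequence-specific binding.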
Take CCACGGGG: the “PBM E-score” value was 0.335.

In the case of CCGGGACA, the “PBM E-score” value was determined as 0.376.

Take ATCCGCCG: the “PBM E-score” value was 0.387.

AGGGGAAC: the “PBM E-score” value came to -0.0871.

Regarding TGGGAACA, the “PBM E-score” value worked out at 0.0839.

As for GAAACGAA, the “PBM E-score” value worked out at 0.0452.

For the sequence AAGGAACA, the “PBM E-score” value was -0.129.

In the case of CCCGCCGA, the “PBM E-score” value was 0.305.

With AGGAAACC, the “PBM E-score” value was 0.00802.

For the sequence ACGGTAAA, the “PBM E-score” value was found to be 0.0442.

Consider ACGGATAA, for which the “PBM E-score” value is 0.375.

For AGCGGCAC, the “PBM E-score” value is 0.118.

On to AGGATATC, for which the “PBM E-score” value was -0.0388.

ATTCCAGC: the “PBM E-score” value was determined as 0.0377.

AGCAAGTA: the “PBM E-score” value was -0.149.

In the case of AAACCATT, the “PBM E-score” value worked out at -0.226.

As to CCCGGCAA, the “PBM E-score” value is 0.286.

For AAGCCGGT, the “PBM E-score” value was determined as 0.199.

Regarding AGTCGGAA, the “PBM E-score” value turned out to be 0.414.

GCGCGGAA: the “PBM E-score” value amounted to 0.464.

Turning to CGCCTCCG, the “PBM E-score” value was found to be 0.295.

ATCTAAAC: the “PBM E-score” value is -0.113.

Regarding CCCGGAAA, the “PBM E-score” value stood at 0.449.

Consider GTATGGAC, for which the “PBM E-score” value was found to be 0.0423.

For TAAGCACA, the “PBM E-score” value was found to be 0.108.

As for ATACCGCC, the “PBM E-score” value was 0.212.

For AAGAGCAG, the “PBM E-score” value was -0.0681.

On to ACCGCGGG, for which the “PBM E-score” value turned out to be 0.472.

Regarding AAAACTAC, the “PBM E-score” value was 0.179.

On to ACGGACCG, for which the “PBM E-score” value was 0.309.

Turning to GGACGGTA, the “PBM E-score” value is 0.118.

For the sequence CGTGATTA, the “PBM E-score” value turned out to be 0.0343.

For the sequence CAAGGAAG, the “PBM E-score” value amounted to -0.0209.

As to CGTCGGAC, the “PBM E-score” value amounted to 0.252.

For CCTCCGCC, the “PBM E-score” value was 0.169.

As to CATTGCAC, the “PBM E-score” value amounted to -0.0987.

For the sequence AACGAACT, the “PBM E-score” value is -0.245.

CGTTCCCC: the “PBM E-score” value was determined as 0.146.

CCGGACAG: the “PBM E-score” value came to 0.338.

As for TCGGACGA, the “PBM E-score” value was 0.233.

With GTTCGGGA, the “PBM E-score” value is 0.233.

On to CTCCGTTC, for which the “PBM E-score” value came to 0.367.

Consider ATCCGGGG, for which the “PBM E-score” value stood at 0.389.

Turning to CCACCCGG, the “PBM E-score” value came to 0.359.

As for GTAACGTA, the “PBM E-score” value worked out at -0.165.

CGGAATGA: the “PBM E-score” value was found to be 0.435.

Regarding CTAAGAAC, the “PBM E-score” value stood at 0.165.

In the case of AAAGGCAA, the “PBM E-score” value turned out to be -0.0369.

Take AGTGCAAC: the “PBM E-score” value was -0.107.

On to CGGGAATC, for which the “PBM E-score” value was determined as 0.334.

On to ATACGGAT, for which the “PBM E-score” value stood at 0.241.

For the sequence ATCTTAGC, the “PBM E-score” value amounted to -0.2.

Regarding TCGTTCAA, the “PBM E-score” value was -0.125.

On to CCCCCGAG, for which the “PBM E-score” value came to -0.0658.

As for ATCCGTTG, the “PBM E-score” value was determined as 0.376.

Regarding CTCCGGAC, the “PBM E-score” value is 0.382.

Turning to CGTACGGA, the “PBM E-score” value is 0.281.

Turning to CGTTGCCC, the “PBM E-score” value is 0.101.

In the case of ACGGAAGC, the “PBM E-score” value was 0.427.

Turning to ACCGGACA, the “PBM E-score” value is 0.206.

With CCGAGCCG, the “PBM E-score” value was 0.359.

ACCGTTAG: the “PBM E-score” value amounted to -0.208.

For the sequence ACCGGCAC, the “PBM E-score” value was 0.192.

With GCCGGCGC, the “PBM E-score” value came to 0.372.

Consider CTAGGTTC, for which the “PBM E-score” value turned out to be 0.154.

Take CTAACGGA: the “PBM E-score” value was 0.389.

Turning to GTCGGAAC, the “PBM E-score” value came to 0.458.

As to AGCTGCTG, the “PBM E-score” value was found to be -0.0512.

AGCCCGAG: the “PBM E-score” value was -0.044.

As to CACAGAAA, the “PBM E-score” value came to 0.0151.

In the case of ATCGGGAA, the “PBM E-score” value stood at 0.279.

On to ACCGGGCC, for which the “PBM E-score” value is 0.25.

AGAGTAGC: the “PBM E-score” value was -0.228.

In the case of GATGCGCA, the “PBM E-score” value is 0.0246.

As to AATTCGGC, the “PBM E-score” value amounted to 0.173.

For the sequence TCAACGGA, the “PBM E-score” value worked out at 0.359.

Regarding CTTGCCTC, the “PBM E-score” value was 0.0139.

On to GAATCTCC, for which the “PBM E-score” value is 0.225.

With AGGATGCA, the “PBM E-score” value was -0.117.

In the case of CGGACGGC, the “PBM E-score” value was 0.244.

With CCTTGTGA, the “PBM E-score” value stood at -0.0319.

Consider AAGAGCCC, for which the “PBM E-score” value was -0.00683.

As to ACAACACG, the “PBM E-score” value amounted to 0.0551.

GCGCCGAA: the “PBM E-score” value was 0.241.

Turning to CGCGCTAA, the “PBM E-score” value came to 0.205.

Turning to TGTCGTAA, the “PBM E-score” value turned out to be -0.113.

As to GGCTCGGA, the “PBM E-score” value is 0.338.

With CTTCAACC, the “PBM E-score” value is 0.00827.

Regarding AACCGCGA, the “PBM E-score” value is 0.277.

With AGGTTCCC, the “PBM E-score” value was -0.0087.

On to CGTTCCGA, for which the “PBM E-score” value is 0.455.

Consider AACCCGCG, for which the “PBM E-score” value stood at 0.431.

For AAACCGGA, the “PBM E-score” value worked out at 0.346.

As for AACGGAAG, the “PBM E-score” value turned out to be 0.423.

Regarding CGCGCCCG, the “PBM E-score” value amounted to 0.23.

For the sequence GTCCGGAA, the “PBM E-score” value was found to be 0.457.

On to CGGATCCA, for which the “PBM E-score” value worked out at 0.413.

On to CGGGGACC, for which the “PBM E-score” value is 0.291.

With ATGCTCTA, the “PBM E-score” value amounted to -0.211.

Regarding CATCCGCA, the “PBM E-score” value stood at 0.237.

ACTGTGAG: the “PBM E-score” value was -0.0549.

In the case of CATAAAGG, the “PBM E-score” value is -0.0331.

Regarding GGGGGAAA, the “PBM E-score” value was found to be 0.138.

For CCCTCGGC, the “PBM E-score” value worked out at 0.173.

Regarding ACCGGAAA, the “PBM E-score” value amounted to 0.405.

Take CCCTTCCG: the “PBM E-score” value came out at 0.392.

With GGGTTGAC, the “PBM E-score” value came out at 0.0502.

With CGGATTCA, the “PBM E-score” value stood at 0.179.

For the sequence GATGAAAC, the “PBM E-score” value came out at 0.0428.

As to CCACGGCG, the “PBM E-score” value came out at 0.182.

Regarding GGCCGGAC, the “PBM E-score” value was determined as 0.216.
